# “And” between values parts separate entries of the source, which are not always exact repeats. Identical values can stand only once. Records with an inconclusive call do not appear. A structure can be active in one record and inactive in another. The source made the active and inactive calls. How the source made its calls, unless noted: active means hit-call score of the fitted dose curve at least 0.9, where 1 is the maximum; inconclusive means response in the unintended direction; inactive means score below 0.9.
# Experiments:
# [1] = ATG_Oct_MLP_CIS: Attagene CIS-FACTORIAL HepG2 Assay for human Octamer-Binding Transcription Factor (Oct) (AID 2282993; active means hit-call score of the fitted dose curve at least 0.9, where 1 is the maximum; inactive means score below 0.9); settings: HepG2 Attagene cis-factorial Oct reporter, mRNA; actives raise or lower the signal
# Procedure, shortened: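 Read-out: reporter mRNA via RT-PCR plus capillary electrophoresis of 6-FAM-labelled fragments. Transiently transfected HepG2, 24 h exposure, endogenous TF activity on cis elements. Gain or loss of signal fitted relative to DMSO.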
# [2] = molecular target: Cellular tumor antigen p53 (Homo sapiens) (UniProt P04637); assay: ATG_p53_CIS: Attagene CIS-FACTORIAL HepG2 Assay for human p53 Transcription Factor (AID 2282994; active means hit-call score of the fitted dose curve at least 0.9, where 1 is the maximum; inactive means score below 0.9); settings: HepG2 p53 cis-element reporter, Attagene mRNA; actives raise or lower the signal
# Procedure, shortened: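 HepG2, transient MRTU transfection (cis promoter elements, endogenous TFs); 24 h dosing; RNA isolation, RT-PCR, 6-FAM primer extension, HpaI digest, CE fluorescence; bidirectional fit vs DMSO.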
# [3] = BSK_3C_uPAR: BioMAP Diversity Plus: 3C Assay for Urokinase-type plasminogen activator receptor (uPAR) Biomarker Activity (AID 2282998; active means hit-call score of the fitted dose curve at least 0.9, where 1 is the maximum; inactive means score below 0.9); settings: BioMAP 3C HUVEC, uPAR biomarker ELISA; actives raise or lower the signal
# Procedure, shortened: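 HUVEC primary cells; 24 h post-dose; uPAR by ELISA; gain or loss of signal fitted bidirectionally vs DMSO baseline.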
# [4] = BSK_3C_VCAM1: BioMAP Diversity Plus: 3C Assay for Vascular cell adhesion molecule 1 (VCAM1) Biomarker Activity (AID 2282999; active means hit-call score of the fitted dose curve at least 0.9, where 1 is the maximum; inactive means score below 0.9); settings: BioMAP 3C HUVEC, VCAM1 ELISA, cytokine-stimulated; actives raise or lower the signal
# Procedure, shortened: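 Human umbilical vein endothelial cells (3C system), biomarker read by ELISA 24 h after dosing; bidirectional fit against DMSO baseline. Cytotoxicity tracked by SRB total-protein staining in parallel cultures at biomarker time.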
# [5] = BSK_4H_Eotaxin3: BioMAP Diversity Plus: 4H Assay for Eotaxin 3 Biomarker Activity (AID 2283000; active means hit-call score of the fitted dose curve at least 0.9, where 1 is the maximum; inactive means score below 0.9;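 on outcome: CCL26 protein level quantified by ELISA in parallel with SRB cytotoxicity check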); settings: primary human endothelial cells (HUVEC); actives raise or lower the signal
# Procedure, shortened: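 Endothelial primary cells (human umbilical vein) exposed to compound for 24 h. ELISA detection of Eotaxin-3.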
# [6] = molecular target: human Peroxisome Proliferator-activated Receptor delta (PPARd), PPARD (gene 5467) (UniProt Q03181); assay: ATG_PPARd_TRANS: Attagene TRANS-FACTORIAL HepG2 Assay for human Peroxisome Proliferator-activated Receptor delta (PPARd) (AID 2283002)
# Procedure, shortened: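 Read-out: reporter mRNA induction, quantified by fluorescent RT-PCR products resolved by capillary electrophoresis. Human HepG2 liver cells carried transiently transfected Gal4-UAS reporter constructs with chimeric NR-Gal4 fusions. Cells were dosed for 24 h; DMSO served as baseline.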
# [7] = read-out: Intercellular Adhesion Molecule 1 (ICAM1), ICAM1 (gene 3383); assay: BSK_3C_ICAM1: BioMAP Diversity Plus: 3C Assay for Intercellular Adhesion Molecule 1 (ICAM1) Biomarker Activity (AID 2283003; active means hit-call score of the fitted dose curve at least 0.9, where 1 is the maximum; inactive means score below 0.9); settings: primary human endothelial cells (HUVEC); actives raise or lower the signal
# Procedure, shortened: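 Human vascular endothelial primary cells, 3C conditions, 24 h treatment. ICAM-1 by ELISA.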
# [8] = BSK_3C_Proliferation: Cell Proliferation Assessment in the BioMAP Diversity Plus: 3C Assay (AID 2283006; active means hit-call score of the fitted dose curve at least 0.9, where 1 is the maximum; inactive means score below 0.9;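 on AC50: potency may reflect either rise or fall in cell number versus DMSO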); settings: primary human endothelial cells (HUVEC)
# Procedure, shortened: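 Proliferation of human vascular endothelial primary cells after 48 h dosing, quantified as SRB-stained protein at 560 nm relative to DMSO.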
# [9] = molecular target: Nuclear receptor subfamily 1 group I member 2 (Homo sapiens) (UniProt O75469); assay: ATG_PXR_TRANS: Attagene TRANS-FACTORIAL HepG2 Assay for human Pregnane X Receptor (PXR) (AID 2283008)
# Procedure, shortened: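 Read-out is fluorescence of labelled reporter cDNA fragments separated by capillary electrophoresis after RT-PCR and HpaI digestion. Source: HepG2 cells carrying PXR-GAL4/UAS reporter constructs, treated 24 h; activity fitted upward relative to DMSO.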
# [10] = molecular target: human RAR-related Orphan Receptor beta (RORb), RORB (gene 6096) (UniProt Q92753); assay: ATG_RORb_TRANS: Attagene TRANS-FACTORIAL HepG2 Assay for human RAR-related Orphan Receptor beta (RORb) (AID 2283010)
# Procedure, shortened: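 In this TRANS-format test, human HepG2 cells express chimeric NR-Gal4 fusion proteins driving GAL4-UAS reporters. After 24 h dosing, reporter transcripts are measured by fluorescent RT-PCR/capillary electrophoresis, with DMSO as negative control.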
# [11] = molecular target: human RAR-related Orphan Receptor gamma (RORg), RORC (gene 6097) (UniProt P51449); assay: ATG_RORg_TRANS: Attagene TRANS-FACTORIAL HepG2 Assay for human RAR-related Orphan Receptor gamma (RORg) (AID 2283011)
# Procedure, shortened: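 Activity is scored as increase in GAL4-UAS reporter mRNA over DMSO, detected by fluorescent RT-PCR and capillary electrophoresis in HepG2 cells transiently expressing a RORg-Gal4 chimera, 24 h after dosing.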
# [12] = molecular target: Retinoic acid receptor RXR-alpha (Homo sapiens) (UniProt P19793); assay: ATG_RXRa_TRANS: Attagene TRANS-FACTORIAL HepG2 Assay for human Retinoid X Receptor alpha (RXRa) (AID 2283012)
# Procedure, shortened: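 Cells (HepG2) carried transiently transfected GAL4-responsive reporter units. Following a 24 h chemical incubation, reporter mRNA induction was read via RT-PCR fragment analysis; DMSO served as negative control and baseline.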
# [13] = molecular target: human Retinoid X Receptor beta (RXRb), RXRB (gene 6257) (UniProt P28702); assay: ATG_RXRb_TRANS: Attagene TRANS-FACTORIAL HepG2 Assay for human Retinoid X Receptor beta (RXRb) (AID 2283013)
# Procedure, shortened: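 Multiplexed TRANS reporter assay in HepG2; 24 h dosing; reporter mRNA by RT-PCR/CE fluorescence; gain-of-signal relative to DMSO.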
# [14] = molecular target: human Thyroid Receptor alpha (THRa1), THRA (gene 7067) (UniProt P10827); assay: ATG_THRa1_TRANS: Attagene TRANS-FACTORIAL HepG2 Assay for human Thyroid Receptor alpha (THRa1) (AID 2283014)
# Procedure, shortened: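 First, HepG2 cells receive multiple GAL4-UAS reporter units and the chimeric receptor. They are then dosed for 24 h, after which RNA is reverse-transcribed, amplified, labelled, HpaI-cut and sized by capillary electrophoresis; gain relative to DMSO is scored.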
# [15] = BSK_3C_TissueFactor: BioMAP Diversity Plus: 3C Assay for Tissue Factor Biomarker Activity (AID 2282997; active means hit-call score of the fitted dose curve at least 0.9, where 1 is the maximum; inactive means score below 0.9); settings: BioMAP 3C HUVEC, tissue factor biomarker readout; actives raise or lower the signal
# Procedure, shortened: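 Values derive from bidirectional curve fitting against DMSO of Tissue Factor ELISA signals, taken 24 h after dosing primary human umbilical vein endothelial cells.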
# [16] = molecular target: human Peroxisome Proliferator-activated Receptor alpha (PPARa), PPARA (gene 5465) (UniProt Q07869); assay: ATG_PPARa_TRANS: Attagene TRANS-FACTORIAL HepG2 Assay for human Peroxisome Proliferator-activated Receptor alpha (PPARa) (AID 2283001)
# Procedure, shortened: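 Measures transcriptional activity of an exogenous chimeric PPARa-Gal4 protein in transiently transfected HepG2 cells after 24 h dosing. Reporter mRNA quantified via RT-PCR and capillary electrophoresis; DMSO served as negative control.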
# [17] = molecular target: human Retinoic Acid Receptor gamma (RARg), RARG (gene 5916) (UniProt P13631); assay: ATG_RARg_TRANS: Attagene TRANS-FACTORIAL HepG2 Assay for human Retinoic Acid Receptor gamma (RARg) (AID 2283009)
# Procedure, shortened: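 HepG2, RARg-GAL4 TRANS system, 24 h exposure; reporter mRNA by RT-PCR + CE fluorescence; increase over DMSO.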
# [18] = molecular target: human Retinoic Acid Receptor beta (RARb), RARB (gene 5915) (UniProt P10826); assay: ATG_RARb_TRANS: Attagene TRANS-FACTORIAL HepG2 Assay for human Retinoic Acid Receptor beta (AID 2283004)
# Procedure, shortened: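 HepG2, transient MRTU transfection, NR–Gal4 chimera, 24 h treatment; RT-PCR plus CE fluorescence detection of reporter mRNA; gain of signal vs DMSO.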
# [19] = molecular target: Retinoic acid receptor alpha (Homo sapiens) (UniProt P10276); assay: ATG_RARa_TRANS: Attagene TRANS-FACTORIAL HepG2 Assay for human Retinoic Acid Receptor alpha (RARa) (AID 2283005)
# Procedure, shortened: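 HepG2 transiently transfected with multiplex GAL4-UAS reporter units including a human RARa–GAL4 chimera; 24 h compound exposure. Reporter mRNA quantified by RT-PCR, 6-FAM labeling and capillary electrophoresis; gain of signal versus DMSO.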
# [20] = molecular target: Peroxisome proliferator-activated receptor gamma (Homo sapiens) (UniProt P37231); assay: ATG_PPARg_TRANS: Attagene TRANS-FACTORIAL HepG2 Assay for human Peroxisome Proliferator-activated Receptor-gamma (PPARg) (AID 2283007)
# Procedure, shortened: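 Multiplexed reporter transcription units in HepG2, 24 h dosing, reporter transcripts quantified by fluorescent RT-PCR and capillary electrophoresis. Increase over DMSO scored.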
# human Thyroid Receptor alpha (THRa1), THRA (gene 7067), sequence (P10827 whole entry, looked up, the tested form may be a part): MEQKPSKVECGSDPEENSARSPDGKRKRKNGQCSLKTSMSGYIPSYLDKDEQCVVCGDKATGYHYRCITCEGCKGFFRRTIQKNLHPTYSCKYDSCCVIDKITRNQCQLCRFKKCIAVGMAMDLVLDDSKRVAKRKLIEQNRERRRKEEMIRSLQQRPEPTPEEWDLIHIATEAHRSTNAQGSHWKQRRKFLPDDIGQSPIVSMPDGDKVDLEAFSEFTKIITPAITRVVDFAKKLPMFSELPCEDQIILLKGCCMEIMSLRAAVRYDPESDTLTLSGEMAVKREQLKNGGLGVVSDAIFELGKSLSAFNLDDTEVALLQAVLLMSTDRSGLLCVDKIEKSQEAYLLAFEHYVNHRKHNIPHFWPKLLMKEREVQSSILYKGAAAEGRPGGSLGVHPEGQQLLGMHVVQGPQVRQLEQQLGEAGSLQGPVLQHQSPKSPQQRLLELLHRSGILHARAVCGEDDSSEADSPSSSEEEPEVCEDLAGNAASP
# Peroxisome proliferator-activated receptor gamma (Homo sapiens), sequence (P37231 whole entry, looked up): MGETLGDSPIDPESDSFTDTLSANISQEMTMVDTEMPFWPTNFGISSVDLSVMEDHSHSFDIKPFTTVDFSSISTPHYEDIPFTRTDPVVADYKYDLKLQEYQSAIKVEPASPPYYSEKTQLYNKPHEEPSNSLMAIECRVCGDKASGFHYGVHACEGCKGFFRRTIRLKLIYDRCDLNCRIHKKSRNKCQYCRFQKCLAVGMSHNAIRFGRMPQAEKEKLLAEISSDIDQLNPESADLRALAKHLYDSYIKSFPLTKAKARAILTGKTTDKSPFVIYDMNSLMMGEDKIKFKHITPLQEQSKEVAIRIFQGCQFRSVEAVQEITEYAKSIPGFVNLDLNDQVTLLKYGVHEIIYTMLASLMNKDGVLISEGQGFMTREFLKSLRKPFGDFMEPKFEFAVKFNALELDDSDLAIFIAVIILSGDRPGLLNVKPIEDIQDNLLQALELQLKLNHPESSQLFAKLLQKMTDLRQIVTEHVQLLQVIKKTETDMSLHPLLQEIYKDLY
# human Peroxisome Proliferator-activated Receptor delta (PPARd), PPARD (gene 5467), sequence (Q03181 whole entry, looked up, the tested form may be a part): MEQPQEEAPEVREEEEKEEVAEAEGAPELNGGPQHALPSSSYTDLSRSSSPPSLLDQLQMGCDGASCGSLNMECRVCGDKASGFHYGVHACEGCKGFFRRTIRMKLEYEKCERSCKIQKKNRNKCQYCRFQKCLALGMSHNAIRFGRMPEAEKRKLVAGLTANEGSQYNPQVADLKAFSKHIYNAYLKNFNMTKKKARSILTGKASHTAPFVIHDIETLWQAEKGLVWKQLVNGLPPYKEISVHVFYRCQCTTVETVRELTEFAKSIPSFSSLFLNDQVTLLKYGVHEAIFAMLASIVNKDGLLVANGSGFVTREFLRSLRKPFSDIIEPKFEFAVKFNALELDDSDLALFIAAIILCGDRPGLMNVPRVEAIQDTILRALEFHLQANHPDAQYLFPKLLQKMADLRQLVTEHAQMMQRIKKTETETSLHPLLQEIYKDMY
# Retinoic acid receptor RXR-alpha (Homo sapiens), sequence (P19793 whole entry, looked up, the tested form may be a part): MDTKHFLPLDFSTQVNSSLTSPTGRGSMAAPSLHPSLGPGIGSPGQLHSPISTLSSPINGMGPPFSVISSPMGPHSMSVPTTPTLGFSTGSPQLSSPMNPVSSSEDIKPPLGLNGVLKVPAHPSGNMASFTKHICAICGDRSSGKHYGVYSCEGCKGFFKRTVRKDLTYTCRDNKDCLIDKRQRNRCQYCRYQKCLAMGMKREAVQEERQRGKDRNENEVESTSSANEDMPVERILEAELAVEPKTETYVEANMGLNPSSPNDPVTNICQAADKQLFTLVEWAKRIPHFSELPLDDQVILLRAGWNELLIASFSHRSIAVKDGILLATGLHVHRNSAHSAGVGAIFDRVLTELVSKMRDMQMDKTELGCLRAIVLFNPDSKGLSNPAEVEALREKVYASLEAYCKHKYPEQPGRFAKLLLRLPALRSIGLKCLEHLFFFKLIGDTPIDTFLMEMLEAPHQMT
# Nuclear receptor subfamily 1 group I member 2 (Homo sapiens), sequence (O75469 whole entry, looked up, the tested form may be a part): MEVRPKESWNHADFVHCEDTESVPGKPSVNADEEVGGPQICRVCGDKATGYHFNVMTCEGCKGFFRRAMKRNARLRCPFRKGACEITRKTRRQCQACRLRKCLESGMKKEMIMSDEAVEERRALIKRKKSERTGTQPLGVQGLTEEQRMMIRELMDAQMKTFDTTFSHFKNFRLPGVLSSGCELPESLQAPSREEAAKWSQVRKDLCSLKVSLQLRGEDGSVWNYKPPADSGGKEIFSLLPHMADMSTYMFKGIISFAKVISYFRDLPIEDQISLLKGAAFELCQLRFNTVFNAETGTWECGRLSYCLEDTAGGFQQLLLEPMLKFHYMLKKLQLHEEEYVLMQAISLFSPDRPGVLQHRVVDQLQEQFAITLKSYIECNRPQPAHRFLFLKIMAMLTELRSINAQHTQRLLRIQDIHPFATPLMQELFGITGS
# Retinoic acid receptor alpha (Homo sapiens), sequence (P10276 whole entry, looked up, the tested form may be a part): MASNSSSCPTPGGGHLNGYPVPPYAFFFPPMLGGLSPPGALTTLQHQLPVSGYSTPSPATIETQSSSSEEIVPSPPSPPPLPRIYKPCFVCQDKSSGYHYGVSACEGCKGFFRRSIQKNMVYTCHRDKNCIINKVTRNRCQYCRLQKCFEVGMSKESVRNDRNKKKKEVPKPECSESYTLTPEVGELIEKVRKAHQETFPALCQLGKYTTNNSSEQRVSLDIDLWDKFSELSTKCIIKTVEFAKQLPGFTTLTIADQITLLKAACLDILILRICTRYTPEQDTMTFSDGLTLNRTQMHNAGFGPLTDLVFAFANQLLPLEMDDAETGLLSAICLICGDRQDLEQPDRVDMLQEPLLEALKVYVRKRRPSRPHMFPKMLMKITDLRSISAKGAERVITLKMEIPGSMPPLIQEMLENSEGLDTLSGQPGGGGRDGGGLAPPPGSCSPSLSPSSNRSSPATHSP
# human RAR-related Orphan Receptor gamma (RORg), RORC (gene 6097), sequence (P51449 whole entry, looked up, the tested form may be a part): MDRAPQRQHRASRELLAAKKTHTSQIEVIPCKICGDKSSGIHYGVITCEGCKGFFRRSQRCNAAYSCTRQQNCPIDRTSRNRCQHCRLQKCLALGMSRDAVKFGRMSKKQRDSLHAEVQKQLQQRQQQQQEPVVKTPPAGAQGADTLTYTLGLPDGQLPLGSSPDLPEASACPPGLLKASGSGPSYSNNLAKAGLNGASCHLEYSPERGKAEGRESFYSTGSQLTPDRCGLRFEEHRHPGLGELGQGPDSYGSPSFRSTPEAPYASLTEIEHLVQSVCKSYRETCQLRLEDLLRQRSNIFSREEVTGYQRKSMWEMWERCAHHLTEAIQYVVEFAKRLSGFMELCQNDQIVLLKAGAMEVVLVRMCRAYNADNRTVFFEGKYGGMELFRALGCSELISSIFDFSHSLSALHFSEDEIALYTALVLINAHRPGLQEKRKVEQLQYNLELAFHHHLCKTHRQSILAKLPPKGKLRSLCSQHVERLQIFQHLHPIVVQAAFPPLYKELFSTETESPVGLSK
# Cellular tumor antigen p53 (Homo sapiens), sequence (P04637 whole entry, looked up): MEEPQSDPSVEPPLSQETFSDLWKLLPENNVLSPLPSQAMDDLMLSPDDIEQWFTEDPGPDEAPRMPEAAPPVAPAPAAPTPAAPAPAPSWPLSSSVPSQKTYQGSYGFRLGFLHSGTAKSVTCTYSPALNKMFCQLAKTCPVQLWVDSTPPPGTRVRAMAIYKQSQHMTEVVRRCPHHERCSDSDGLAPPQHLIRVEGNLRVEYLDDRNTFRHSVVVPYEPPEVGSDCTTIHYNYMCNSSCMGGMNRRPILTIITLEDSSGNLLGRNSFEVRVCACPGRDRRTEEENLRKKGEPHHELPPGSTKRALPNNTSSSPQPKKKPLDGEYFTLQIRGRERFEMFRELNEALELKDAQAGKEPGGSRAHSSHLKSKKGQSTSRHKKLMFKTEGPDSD
# human Retinoid X Receptor beta (RXRb), RXRB (gene 6257), sequence (P28702 whole entry, looked up): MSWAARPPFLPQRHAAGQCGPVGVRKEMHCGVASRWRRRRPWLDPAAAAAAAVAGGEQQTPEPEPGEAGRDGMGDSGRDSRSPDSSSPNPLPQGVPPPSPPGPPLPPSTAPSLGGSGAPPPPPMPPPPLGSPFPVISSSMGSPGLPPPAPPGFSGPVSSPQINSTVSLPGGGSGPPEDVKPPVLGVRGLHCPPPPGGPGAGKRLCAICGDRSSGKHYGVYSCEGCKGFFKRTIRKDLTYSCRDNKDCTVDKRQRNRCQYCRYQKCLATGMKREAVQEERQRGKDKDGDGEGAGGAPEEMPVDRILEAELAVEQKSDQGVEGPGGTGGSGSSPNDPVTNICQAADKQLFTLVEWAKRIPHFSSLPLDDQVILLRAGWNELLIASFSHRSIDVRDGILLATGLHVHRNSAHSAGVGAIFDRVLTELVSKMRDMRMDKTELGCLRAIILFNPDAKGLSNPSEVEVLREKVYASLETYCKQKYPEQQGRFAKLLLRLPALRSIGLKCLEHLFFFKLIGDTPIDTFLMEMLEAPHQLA
# human Peroxisome Proliferator-activated Receptor alpha (PPARa), PPARA (gene 5465), sequence (Q07869 whole entry, looked up, the tested form may be a part): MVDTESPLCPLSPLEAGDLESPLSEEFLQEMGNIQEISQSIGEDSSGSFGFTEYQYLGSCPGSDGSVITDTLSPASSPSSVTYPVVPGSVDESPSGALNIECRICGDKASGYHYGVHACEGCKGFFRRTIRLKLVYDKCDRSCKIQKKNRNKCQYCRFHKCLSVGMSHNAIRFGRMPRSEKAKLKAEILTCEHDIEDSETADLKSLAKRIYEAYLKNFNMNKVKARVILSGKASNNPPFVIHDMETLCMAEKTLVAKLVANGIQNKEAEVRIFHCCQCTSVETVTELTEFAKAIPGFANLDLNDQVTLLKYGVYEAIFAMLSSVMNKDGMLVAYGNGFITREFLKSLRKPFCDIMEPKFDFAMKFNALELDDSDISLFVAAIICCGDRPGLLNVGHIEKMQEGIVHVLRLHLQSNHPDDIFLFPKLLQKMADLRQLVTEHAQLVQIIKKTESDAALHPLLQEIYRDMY
smiles,measurement,setting,value
CC(C)(C)CC(C)(C)c1ccc(O)cc1,outcome,[1],inactive
same,AC50,[2],16 µM (active) and 16.4 µM (active)
same,outcome,[2],inactive
same,AC50,[3],7.17 µM (active)
same,AC50,[4],6.92 µM (active)
same,AC50,[5],8.11 µM (active)
same,outcome,[6],inactive
same,AC50,[7],10.8 µM (active)
same,AC50,[8],7.69 µM (active)
same,AC50,[9],8.34 µM (active) and 7.58 µM (active) and 5.92 µM (active)
same,outcome,[9],inactive
same,outcome,[10],inactive
same,outcome,[11],inactive
same,outcome,[12],inactive
same,AC50,[13],11.1 µM (active) and 4.81 µM (active) and 6.61 µM (active)
same,outcome,[14],inactive
CN(C)N=O,outcome,[1],inactive
same,outcome,[2],inactive
same,outcome,[15],inactive
same,outcome,[3],inactive
same,outcome,[4],inactive
same,outcome,[5],inactive
same,outcome,[16],inactive
same,outcome,[7],inactive
same,outcome,[8],inactive
same,outcome,[9],inactive
same,outcome,[17],inactive
same,outcome,[12],inactive
same,outcome,[13],inactive
same,outcome,[14],inactive
O=C(O)C(Cl)(Cl)Cl,outcome,[1],inactive
same,outcome,[2],inactive
same,outcome,[3],inactive
same,outcome,[4],inactive
same,outcome,[5],inactive
same,outcome,[16],inactive
same,outcome,[7],inactive
same,outcome,[18],inactive
same,outcome,[19],inactive
same,outcome,[8],inactive
same,outcome,[9],inactive
same,outcome,[10],inactive
same,outcome,[11],inactive
same,outcome,[12],inactive
same,outcome,[13],inactive
same,outcome,[14],inactive
Nc1cccc2ccccc12,outcome,[1],inactive
same,outcome,[2],inactive
same,outcome,[3],inactive
same,outcome,[4],inactive
same,outcome,[5],inactive
same,outcome,[16],inactive
same,outcome,[7],inactive
same,AC50,[8],7.58 µM (active)
same,outcome,[20],inactive
same,outcome,[9],inactive
same,outcome,[12],inactive
same,outcome,[13],inactive
same,outcome,[14],inactive
CCOP(=S)(OCC)SCSP(=S)(OCC)OCC,outcome,[1],inactive
same,outcome,[2],inactive
same,outcome,[15],inactive
same,outcome,[3],inactive
same,outcome,[4],inactive
same,outcome,[5],inactive
same,outcome,[7],inactive
same,outcome,[18],inactive
same,outcome,[19],inactive
same,outcome,[8],inactive
same,outcome,[20],inactive
same,AC50,[9],168 nM (active)
same,outcome,[17],inactive
same,outcome,[11],inactive
same,outcome,[12],inactive
same,AC50,[13],12.4 µM (active)
same,outcome,[14],inactive
CCOP(=S)(OCC)Oc1nc(Cl)c(Cl)cc1Cl,AC50,[1],117 µM (active)
same,outcome,[2],inactive
same,AC50,[3],33.5 µM (active)
same,AC50,[4],25.8 µM (active)
same,AC50,[5],27.9 µM (active)
same,outcome,[6],inactive
same,outcome,[7],inactive
same,AC50,[8],20 µM (active)
same,AC50,[20],46.8 µM (active)
same,AC50,[9],5640 nM (active)
same,outcome,[10],inactive
same,outcome,[12],inactive
same,AC50,[13],30.9 µM (active)
same,outcome,[14],inactive
C=CC(=O)OCCCCCC(C)C,outcome,[1],inactive
same,outcome,[2],inactive
same,outcome,[3],inactive
same,outcome,[4],inactive
same,outcome,[5],inactive
same,outcome,[16],inactive
same,outcome,[6],inactive
same,outcome,[7],inactive
same,outcome,[8],inactive
same,outcome,[20],inactive
same,outcome,[11],inactive
same,outcome,[12],inactive
same,outcome,[13],inactive
CC(=O)C(Cl)C(=O)N(C)C (centres undefined),outcome,[1],inactive
same,AC50,[2],178 µM (active)
same,AC50,[3],30.1 µM (active)
same,AC50,[4],20 µM (active)
same,AC50,[5],21.6 µM (active)
same,outcome,[16],inactive
same,outcome,[6],inactive
same,outcome,[7],inactive
same,AC50,[8],20 µM (active)
same,outcome,[20],inactive
same,outcome,[9],inactive
same,outcome,[10],inactive
same,outcome,[11],inactive
same,outcome,[12],inactive
same,outcome,[13],inactive
same,outcome,[14],inactive

# Reference: PubChem BioAssay (EPA / NIEHS)
